Measurements as given in the supplement of paper PMC10849652.
Targets with a hit are over-represented here; the source holds about 7,900 in all. About 0.6% of all pairs of compound and target were hits. Values without a mark were called inactive.

Chain of UniProt Q70Z53 (Q70Z53 whole entry, looked up): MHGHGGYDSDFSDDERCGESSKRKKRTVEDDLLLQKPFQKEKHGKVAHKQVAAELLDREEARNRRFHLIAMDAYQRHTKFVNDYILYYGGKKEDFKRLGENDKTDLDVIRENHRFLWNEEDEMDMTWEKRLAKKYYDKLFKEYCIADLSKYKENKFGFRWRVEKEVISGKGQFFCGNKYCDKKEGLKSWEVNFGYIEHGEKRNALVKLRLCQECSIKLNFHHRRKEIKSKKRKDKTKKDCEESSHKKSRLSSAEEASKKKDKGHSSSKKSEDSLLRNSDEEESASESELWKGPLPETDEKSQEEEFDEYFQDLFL
Chain of UniProt O43824 (O43824 whole entry, looked up): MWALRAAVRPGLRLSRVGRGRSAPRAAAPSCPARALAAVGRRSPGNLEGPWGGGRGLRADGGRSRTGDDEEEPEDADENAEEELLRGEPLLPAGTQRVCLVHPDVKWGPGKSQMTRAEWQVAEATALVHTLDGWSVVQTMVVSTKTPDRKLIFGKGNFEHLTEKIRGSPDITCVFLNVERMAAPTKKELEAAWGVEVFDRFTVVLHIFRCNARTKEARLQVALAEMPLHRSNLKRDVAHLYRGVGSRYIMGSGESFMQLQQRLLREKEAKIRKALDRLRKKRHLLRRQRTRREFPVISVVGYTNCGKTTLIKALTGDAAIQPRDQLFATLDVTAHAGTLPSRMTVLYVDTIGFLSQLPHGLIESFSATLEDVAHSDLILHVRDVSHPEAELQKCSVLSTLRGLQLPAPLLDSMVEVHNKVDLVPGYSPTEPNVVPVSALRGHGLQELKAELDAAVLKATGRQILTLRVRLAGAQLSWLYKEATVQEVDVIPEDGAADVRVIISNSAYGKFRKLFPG
Chain of UniProt O14893 (O14893 whole entry, looked up): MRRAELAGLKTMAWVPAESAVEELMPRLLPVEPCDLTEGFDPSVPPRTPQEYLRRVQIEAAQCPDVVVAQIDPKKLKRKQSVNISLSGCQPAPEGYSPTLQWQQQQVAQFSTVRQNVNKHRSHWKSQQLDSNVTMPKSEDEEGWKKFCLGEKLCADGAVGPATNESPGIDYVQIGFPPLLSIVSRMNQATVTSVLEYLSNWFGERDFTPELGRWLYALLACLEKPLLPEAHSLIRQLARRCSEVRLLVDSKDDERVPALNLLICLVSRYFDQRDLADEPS
Chain of UniProt Q6Y7W6 (Q6Y7W6 whole entry, looked up): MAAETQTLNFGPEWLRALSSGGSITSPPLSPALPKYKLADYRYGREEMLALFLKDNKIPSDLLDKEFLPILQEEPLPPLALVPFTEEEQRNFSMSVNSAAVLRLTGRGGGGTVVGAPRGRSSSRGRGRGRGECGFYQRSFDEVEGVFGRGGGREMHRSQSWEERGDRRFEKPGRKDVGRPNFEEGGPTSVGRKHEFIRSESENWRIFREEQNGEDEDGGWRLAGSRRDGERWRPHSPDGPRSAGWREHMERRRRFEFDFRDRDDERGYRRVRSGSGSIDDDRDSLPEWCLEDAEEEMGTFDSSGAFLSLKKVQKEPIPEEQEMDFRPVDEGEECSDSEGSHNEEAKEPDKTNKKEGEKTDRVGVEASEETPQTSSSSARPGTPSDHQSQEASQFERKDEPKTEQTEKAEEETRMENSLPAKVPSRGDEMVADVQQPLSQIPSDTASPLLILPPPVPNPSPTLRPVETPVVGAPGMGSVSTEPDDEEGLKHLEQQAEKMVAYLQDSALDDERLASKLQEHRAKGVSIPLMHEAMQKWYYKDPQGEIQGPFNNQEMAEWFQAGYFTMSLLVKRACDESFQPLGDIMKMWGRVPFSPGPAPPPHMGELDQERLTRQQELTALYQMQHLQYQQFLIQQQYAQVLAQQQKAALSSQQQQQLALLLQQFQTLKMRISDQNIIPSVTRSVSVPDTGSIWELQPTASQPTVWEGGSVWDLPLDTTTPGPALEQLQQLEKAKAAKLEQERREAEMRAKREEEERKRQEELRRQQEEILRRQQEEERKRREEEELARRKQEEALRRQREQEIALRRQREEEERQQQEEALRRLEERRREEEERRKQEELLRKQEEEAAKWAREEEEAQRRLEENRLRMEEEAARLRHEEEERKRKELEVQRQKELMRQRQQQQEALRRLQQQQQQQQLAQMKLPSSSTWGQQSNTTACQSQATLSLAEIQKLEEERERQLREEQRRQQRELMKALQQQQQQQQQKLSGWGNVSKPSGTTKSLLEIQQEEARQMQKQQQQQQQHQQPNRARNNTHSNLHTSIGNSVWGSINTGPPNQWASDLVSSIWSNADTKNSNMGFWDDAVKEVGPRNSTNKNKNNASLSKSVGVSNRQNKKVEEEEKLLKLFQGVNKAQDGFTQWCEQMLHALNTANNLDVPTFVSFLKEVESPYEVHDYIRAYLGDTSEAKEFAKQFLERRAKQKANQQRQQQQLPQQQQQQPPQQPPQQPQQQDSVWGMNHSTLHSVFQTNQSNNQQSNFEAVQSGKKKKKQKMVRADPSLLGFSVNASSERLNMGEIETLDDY
Chain of UniProt P60520 (P60520 whole entry, looked up): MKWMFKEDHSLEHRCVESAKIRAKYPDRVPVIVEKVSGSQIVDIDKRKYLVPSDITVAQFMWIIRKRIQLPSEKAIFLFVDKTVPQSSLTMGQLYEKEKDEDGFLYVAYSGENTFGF
Chain of UniProt Q9BYC5 (Q9BYC5 whole entry, looked up): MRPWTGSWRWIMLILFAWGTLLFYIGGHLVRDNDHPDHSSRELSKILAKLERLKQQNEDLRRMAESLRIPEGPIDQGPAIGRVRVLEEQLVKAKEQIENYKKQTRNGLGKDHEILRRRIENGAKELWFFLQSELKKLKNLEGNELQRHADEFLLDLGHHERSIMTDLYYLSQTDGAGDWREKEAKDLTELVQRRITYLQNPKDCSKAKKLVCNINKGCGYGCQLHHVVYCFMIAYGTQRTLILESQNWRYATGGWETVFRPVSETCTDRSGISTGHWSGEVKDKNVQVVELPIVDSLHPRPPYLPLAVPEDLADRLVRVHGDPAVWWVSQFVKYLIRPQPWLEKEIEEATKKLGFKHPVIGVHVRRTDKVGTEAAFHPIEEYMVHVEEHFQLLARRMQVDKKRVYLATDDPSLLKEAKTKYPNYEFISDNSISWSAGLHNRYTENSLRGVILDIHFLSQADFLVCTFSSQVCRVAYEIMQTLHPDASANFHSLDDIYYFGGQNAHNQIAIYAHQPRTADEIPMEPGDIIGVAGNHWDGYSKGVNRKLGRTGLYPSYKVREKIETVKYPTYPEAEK
Chain of UniProt Q06546 (Q06546 whole entry, looked up): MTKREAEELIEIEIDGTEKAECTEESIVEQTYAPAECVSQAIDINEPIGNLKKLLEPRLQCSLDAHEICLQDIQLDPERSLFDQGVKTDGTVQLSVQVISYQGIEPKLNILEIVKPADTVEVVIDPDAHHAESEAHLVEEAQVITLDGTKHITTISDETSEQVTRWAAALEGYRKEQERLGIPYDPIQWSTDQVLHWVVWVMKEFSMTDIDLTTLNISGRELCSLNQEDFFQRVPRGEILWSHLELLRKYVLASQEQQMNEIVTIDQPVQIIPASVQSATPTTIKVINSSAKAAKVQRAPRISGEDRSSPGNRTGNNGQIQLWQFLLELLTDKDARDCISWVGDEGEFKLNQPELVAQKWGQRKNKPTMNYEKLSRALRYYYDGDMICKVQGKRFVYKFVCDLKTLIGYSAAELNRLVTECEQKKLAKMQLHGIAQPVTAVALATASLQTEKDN
Chain of UniProt P52657 (P52657 whole entry, looked up): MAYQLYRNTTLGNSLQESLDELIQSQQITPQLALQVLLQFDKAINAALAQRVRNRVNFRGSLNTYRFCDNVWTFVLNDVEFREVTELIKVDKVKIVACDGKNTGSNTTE
Chain of UniProt Q8WUI4 (Q8WUI4 whole entry, looked up): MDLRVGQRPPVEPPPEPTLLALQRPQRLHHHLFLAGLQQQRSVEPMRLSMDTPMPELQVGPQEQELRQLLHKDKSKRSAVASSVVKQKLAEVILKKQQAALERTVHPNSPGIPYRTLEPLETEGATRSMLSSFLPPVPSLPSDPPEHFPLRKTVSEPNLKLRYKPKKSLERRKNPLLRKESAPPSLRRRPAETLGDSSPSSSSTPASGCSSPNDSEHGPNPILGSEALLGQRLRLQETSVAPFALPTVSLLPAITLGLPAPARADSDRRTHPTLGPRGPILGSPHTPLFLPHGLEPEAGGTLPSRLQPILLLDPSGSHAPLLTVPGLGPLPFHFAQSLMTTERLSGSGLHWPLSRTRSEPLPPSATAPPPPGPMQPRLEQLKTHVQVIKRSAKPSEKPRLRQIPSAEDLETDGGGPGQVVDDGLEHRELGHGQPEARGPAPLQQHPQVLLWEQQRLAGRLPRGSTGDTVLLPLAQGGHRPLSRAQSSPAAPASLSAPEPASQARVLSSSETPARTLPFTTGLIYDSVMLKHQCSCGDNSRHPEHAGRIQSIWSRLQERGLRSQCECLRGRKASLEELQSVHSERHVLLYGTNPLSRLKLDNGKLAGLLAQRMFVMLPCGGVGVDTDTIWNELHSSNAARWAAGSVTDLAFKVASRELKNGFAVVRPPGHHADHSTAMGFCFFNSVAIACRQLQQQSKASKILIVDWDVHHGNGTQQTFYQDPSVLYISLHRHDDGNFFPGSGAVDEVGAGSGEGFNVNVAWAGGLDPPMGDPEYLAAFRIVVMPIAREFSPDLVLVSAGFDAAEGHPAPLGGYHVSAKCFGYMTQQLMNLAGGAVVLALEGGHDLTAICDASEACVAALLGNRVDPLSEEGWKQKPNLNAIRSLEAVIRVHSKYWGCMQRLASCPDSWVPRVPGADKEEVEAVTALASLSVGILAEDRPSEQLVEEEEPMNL
Chain of UniProt Q8NB37 (Q8NB37 whole entry, looked up): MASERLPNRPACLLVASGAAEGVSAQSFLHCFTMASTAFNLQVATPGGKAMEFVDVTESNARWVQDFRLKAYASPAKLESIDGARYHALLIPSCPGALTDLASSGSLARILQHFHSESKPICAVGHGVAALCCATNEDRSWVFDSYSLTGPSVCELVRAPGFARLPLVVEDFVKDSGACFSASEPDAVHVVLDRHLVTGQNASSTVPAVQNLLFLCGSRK

The targets below were run with FC(F)(F)c1ccc(/C=C/c2nc(COc3ccc(CCCCn4ccnn4)cc3)co2)cc1 [mubritinib] (assay: log2 fold change, soluble protein after heating vs DMSO (PISA); higher = thermal stabilisation; K562 cells, 10 uM, 30 min; active = over 0.2 and 3.5 SD of the protein, either way, in both replicates (recomputed)).
Method in brief: (§1)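 K562 cells at 2×10^6 cells/mL were exposed to 10 μM compound for 30 min, then aliquots were heated for 3 min across 48°C-58°C, pooled, and extracted in PBS containing 0.5% NP-40 at 4°C. The supernatant after 21,000xg for 90 min was taken as soluble protein and measured by TMTpro 16plex LC-MS/MS with channel sums equalised. Thermal stability is reported relative to control samples, with values from duplicates. Fold changes are given on a log2 scale.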
In the case of GABPA (UniProt Q06546), the log2 fold change is reported as 0.019. Work on FRA10AC1 isoform 3 (UniProt Q70Z53) yielded a log2 fold change of 0.011. GINS2 (UniProt Q9Y248) gave a log2 fold change of 0.03. Target GNAS (UniProt Q5JWF2) has a log2 fold change of -0.035. In the case of GYS1 (UniProt P13807), the log2 fold change is reported as 0.001. HEXB (UniProt P07686) gave a log2 fold change of 0.008. HDAC1 (UniProt Q13547) was tested, and the log2 fold change was -0.025. With FKBP4 (UniProt Q02790) the log2 fold change was 0.012. GATD1 (UniProt Q8NB37) gave a log2 fold change of 0.035. In the case of GSTT1 (UniProt P30711), the log2 fold change is reported as 0.012. With HDAC10 (UniProt Q969S8) the log2 fold change was 0.116. GPD1 (UniProt P21695) gave a log2 fold change of 0.045. Target HDAC2 (UniProt Q92769) has a log2 fold change of 0.015. In the case of FKBP3 (UniProt Q00688), the log2 fold change is reported as 0.017. HDAC7 isoform 5 (UniProt Q8WUI4) gave a log2 fold change of -0.006. Target FBXO9 (UniProt Q9UK97) has a log2 fold change of -0.265. For GOPC (UniProt Q9HD26), the log2 fold change was -0.226. In the case of GNL3 (UniProt Q9BVP2), the log2 fold change is reported as 0.134. GIGYF2 (UniProt Q6Y7W6) gave a log2 fold change of -0.03. With GSTP1 (UniProt P09211) the log2 fold change was 0.038. Work on GNL1 (UniProt P36915) yielded a log2 fold change of 0.009. With GTF3A (UniProt Q92664) the log2 fold change was 0.06. GEMIN2 (UniProt O14893) gave a log2 fold change of -0.048. With FUT8 (UniProt Q9BYC5) the log2 fold change was -0.037. Work on GLCCI1 (UniProt Q86VQ1) yielded a log2 fold change of 0.011. FAT1 (UniProt Q14517) gave a log2 fold change of 0.057. With GLRX3 (UniProt O76003) the log2 fold change was -0.004. In the case of IFRD1 (UniProt O00458), the log2 fold change is reported as 0.1. For IDI1 isoform 2 (UniProt Q13907), the log2 fold change was 0.054. Target HEATR3 (UniProt Q7Z4Q2) has a log2 fold change of -0.079. Work on GABARAPL2 (UniProt P60520) yielded a log2 fold change of 0.03. Work on GTPBP6 (UniProt O43824) yielded a log2 fold change of 0.058. In the case of GCLM (UniProt P48507), the log2 fold change is reported as 0.023. In the case of GTF2A2 (UniProt P52657), the log2 fold change is reported as 0.008.

Each target was assayed with NC(=O)Nc1cc(-c2cccc(F)c2)sc1C(=O)N[C@H]1CCCNC1 in the same assay as above.
Method in brief: as §1
With GABPA (UniProt Q06546) the log2 fold change was -0.05. FRA10AC1 isoform 3 (UniProt Q70Z53) gave a log2 fold change of -0.069. Target GINS2 (UniProt Q9Y248) has a log2 fold change of -0.086. GNAS (UniProt Q5JWF2) showed a log2 fold change of -0.133. For GYS1 (UniProt P13807), the log2 fold change was -0.05. Work on HEXB (UniProt P07686) yielded a log2 fold change of 0.003. Target HDAC1 (UniProt Q13547) has a log2 fold change of -0.015. For FKBP4 (UniProt Q02790), the log2 fold change was 0.005. GATD1 (UniProt Q8NB37) was tested, and the log2 fold change was 0.012. For GPD1 (UniProt P21695), the log2 fold change was 0.067. For HDAC2 (UniProt Q92769), the log2 fold change was -0.01. Work on FKBP3 (UniProt Q00688) yielded a log2 fold change of 0.042. With HDAC7 isoform 5 (UniProt Q8WUI4) the log2 fold change was 0.009. GOPC (UniProt Q9HD26) showed a log2 fold change of -0.055. With GNL3 (UniProt Q9BVP2) the log2 fold change was 0.08. Target GIGYF2 (UniProt Q6Y7W6) has a log2 fold change of -0.102. With GSTP1 (UniProt P09211) the log2 fold change was -0.044. GNL1 (UniProt P36915) gave a log2 fold change of -0.045. GTF3A (UniProt Q92664) gave a log2 fold change of -0.04. GEMIN2 (UniProt O14893) gave a log2 fold change of -0.05. FUT8 (UniProt Q9BYC5) was tested, and the log2 fold change was -0.022. GLCCI1 (UniProt Q86VQ1) showed a log2 fold change of -0.12. In the case of FAT1 (UniProt Q14517), the log2 fold change is reported as -0.018. Work on GLRX3 (UniProt O76003) yielded a log2 fold change of 0. IFRD1 (UniProt O00458) showed a log2 fold change of -0.035. IDI1 isoform 2 (UniProt Q13907) was tested, and the log2 fold change was -0.062. For HEATR3 (UniProt Q7Z4Q2), the log2 fold change was 0. For GABARAPL2 (UniProt P60520), the log2 fold change was -0.036. In the case of GTPBP6 (UniProt O43824), the log2 fold change is reported as -0.052. GCLM (UniProt P48507) showed a log2 fold change of -0.028. With GTF2A2 (UniProt P52657) the log2 fold change was 0.023. Target FASTKD1 (UniProt Q53R41) has a log2 fold change of 0.046.

Each target was assayed with NC(=O)c1cnc(N[C@@H]2CCCC[C@@H]2N)nc1Nc1cccc(-n2nccn2)c1 in the same assay as above.
Method in brief: as §1
With GABPA (UniProt Q06546) the log2 fold change was -0.057. FRA10AC1 isoform 3 (UniProt Q70Z53) was tested, and the log2 fold change was 0.114. In the case of GNAS (UniProt Q5JWF2), the log2 fold change is reported as -0.009. Work on GYS1 (UniProt P13807) yielded a log2 fold change of -0.027. HEXB (UniProt P07686) gave a log2 fold change of -0.051. In the case of HDAC1 (UniProt Q13547), the log2 fold change is reported as 0.128. Target FKBP4 (UniProt Q02790) has a log2 fold change of -0.071. GATD1 (UniProt Q8NB37) gave a log2 fold change of 0.028. GSTT1 (UniProt P30711) showed a log2 fold change of 0.012. HDAC10 (UniProt Q969S8) gave a log2 fold change of 0.061. In the case of GPD1 (UniProt P21695), the log2 fold change is reported as 0. For HDAC2 (UniProt Q92769), the log2 fold change was -0.037. Work on FKBP3 (UniProt Q00688) yielded a log2 fold change of 0.019. HDAC7 isoform 5 (UniProt Q8WUI4) gave a log2 fold change of 0.123. For GOPC (UniProt Q9HD26), the log2 fold change was -0.011. Work on GNL3 (UniProt Q9BVP2) yielded a log2 fold change of -0.061. Work on GIGYF2 (UniProt Q6Y7W6) yielded a log2 fold change of -0.062. Target GSTP1 (UniProt P09211) has a log2 fold change of -0.01. GNL1 (UniProt P36915) gave a log2 fold change of -0.071. Work on GTF3A (UniProt Q92664) yielded a log2 fold change of -0.095. In the case of GEMIN2 (UniProt O14893), the log2 fold change is reported as -0.015. FUT8 (UniProt Q9BYC5) showed a log2 fold change of 0.094. In the case of GLCCI1 (UniProt Q86VQ1), the log2 fold change is reported as 0.03. GLRX3 (UniProt O76003) gave a log2 fold change of -0.057. For IFRD1 (UniProt O00458), the log2 fold change was -0.275. IDI1 isoform 2 (UniProt Q13907) showed a log2 fold change of 0.01. With GABARAPL2 (UniProt P60520) the log2 fold change was -0.088. GTPBP6 (UniProt O43824) gave a log2 fold change of -0.066. GCLM (UniProt P48507) was tested, and the log2 fold change was 0.073. GTF2A2 (UniProt P52657) showed a log2 fold change of -0.028. Target FASTKD1 (UniProt Q53R41) has a log2 fold change of -0.014.
